{"source": "PubChem BioAssay AID588856", "about": "(National Center for Advancing Translational Sciences (NCATS), 2011)", "note": "About 3,100 (0.76%) of roughly 410,000 compounds were called active. The call rests on the fitted dose curve; in most records, active means well fitted cell-killing curve with a large enough effect; inactive means no such curve, though single readings can be large or run the other way. The entries come from a sample that favours actives as a whole. Entries that show only a call come without a potency. Potency means the concentration at half of the fitted maximal effect."}
{"test": "qHTS for Inhibitors of TGF-b: Cytotox Counterscreen", "details": "HepG2 CAGA-GFP viability, ATP luminescence, 18 h; series mostly up to 46.1 µM", "method_in_brief": "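CellTiter-Glo luminescence gave cytotoxicity after 18 hours at 37 degrees C. The cells were HepG2 CAGA-GFP in 1% FBS DMEM, stimulated with 500 pg/mL TGF-beta after compound addition. %Activity was normalised to no-cell wells (complete cell-killing) and DMSO (no toxicity), and curves were fitted and classified.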"}
{"smiles": "S=c1[nH]c(=S)c2n[nH]nc2[nH]1", "Potency": "inactive"}
{"smiles": "CC(Nc1nc(C(F)(F)F)nc2ccccc12)c1cccs1", "note": "(stereo unspecified)", "Potency": "22.4 µM (active)"}
{"smiles": "Oc1cccc2cc(-c3ccncc3)cnc12", "Potency": "2.82 µM (active)"}
{"smiles": "CCCOc1ccc(C(=O)C(CCC(CNCC)C(=O)c2ccc(OCCC)cc2)CNCC)cc1", "note": "(stereo unspecified)", "Potency": "3.16 µM (active)"}
{"smiles": "Cc1cccc(NS(=O)(=O)c2ccc(-c3cnc(C4CC4)o3)cc2)c1", "Potency": "inactive"}
{"smiles": "CCOC(=O)c1ccc(NC(=O)CC2C(=O)N(c3ccccc3)C(=O)N2Cc2cccs2)cc1", "note": "(stereo unspecified)", "Potency": "inactive"}
{"smiles": "NC(=O)C1CCN(C(=O)c2cccc(NC(=O)c3nsc4ccccc34)c2)CC1", "Potency": "inactive"}
{"smiles": "CCCOc1ccc(C2c3c(-c4ccccc4O)n[nH]c3C(=O)N2Cc2cccnc2)cc1", "note": "(stereo unspecified)", "Potency": "inactive"}
{"smiles": "Cc1cccc(OCC(O)CN2CCN(S(=O)(=O)c3ccc(C)cc3C)CC2)c1", "note": "(stereo unspecified)", "Potency": "inactive"}
{"smiles": "CCN1CCCC1CNC(=O)c1ccc2c(c1)NC(=O)/C(=C\\c1ccccc1F)S2", "note": "(stereo unspecified)", "Potency": "15.8 µM (active)"}
{"smiles": "COc1cc(CN(C(=O)c2ccccc2Br)c2ccccn2)cc(OC)c1OC", "Potency": "inactive"}
{"smiles": "CCCCN1C(=O)c2[nH]nc(-c3ccccc3O)c2C1c1cccc(OCc2ccccc2)c1", "note": "(stereo unspecified)", "Potency": "14.1 µM (active)"}
{"smiles": "COc1ccc(CCNC(=O)c2cc(=O)c3c(C)cc(C)cc3o2)cc1OC", "Potency": "inactive"}
{"smiles": "CCOc1ccc(C(=O)Nc2ccc3nc4c(c(Nc5ccccc5OC)c3c2)CCCC4)cc1", "Potency": "inactive"}
{"smiles": "CC1(C)CC(=O)c2cc(C(=O)NCc3ccccc3)c(=O)[nH]c2C1", "Potency": "inactive"}
{"smiles": "NC1=CC(=O)C(=O)c2cccnc21", "Potency": "6.31 µM (active)"}
{"smiles": "CC1=C(C(=O)N2CCN(c3cccc(C(F)(F)F)c3)CC2)C2(CCCCC2)OC1=O", "Potency": "inactive"}
{"smiles": "CN(C)c1ccc(C=Nc2ccc(/C=C/c3ccnc4ccccc34)cc2)cc1", "Potency": "inactive"}
{"smiles": "Oc1ccccc1-c1nc(/C=C/c2ccc(F)cc2)no1", "Potency": "inactive"}
{"smiles": "Cc1ccc(-c2nc(S(=O)(=O)c3ccc(C)cc3)c(N3CCCCCC3)o2)cc1", "Potency": "inactive"}
{"smiles": "CCn1cc(C(=O)NCCc2ccccc2)c(=O)c2cc(S(=O)(=O)N3CCCCCC3)ccc21", "Potency": "inactive"}
{"smiles": "COc1ccc(C(=O)NC(Cc2ccc(OC(=O)c3ccc(OC)cc3)cc2)C(=O)O)cc1", "note": "(stereo unspecified)", "Potency": "inactive"}
{"smiles": "CCOc1ccccc1N(CC)C(=O)c1cc2ccc3cccnc3c2[nH]1", "Potency": "12.6 µM (active)"}
{"smiles": "COc1ccc(-c2nc3cc(C)ccn3c2NC2CCCCC2)cc1SC1CCCCC1", "Potency": "inactive"}
{"smiles": "Cc1cccc(CCNC(=O)c2ccc3c(c2)nc2n3CCC(C)C2)c1", "note": "(stereo unspecified)", "Potency": "inactive"}
{"smiles": "COCCn1c(SCC(=O)c2cc(C)ccc2C)nc2cc(C(=O)NC3CCCC3)ccc2c1=O", "Potency": "inactive"}
{"smiles": "Cc1ccc2nc(N3CCN(c4cccc(Cl)c4)CC3)c3nnnn3c2c1", "Potency": "inactive"}
{"smiles": "CC(C)CC[n+]1ccn(C2=C([O-])c3ccccc3C(=O)/C2=N\\S(=O)(=O)c2ccccc2)c1", "Potency": "5.62 µM (active)"}
{"smiles": "COCCn1c(SCC(=O)Nc2nc(C)cs2)nnc1C(C)C", "Potency": "11.2 µM (active)"}
{"smiles": "CCCn1nc(C(=O)NNC(=O)CCOc2ccccc2OCC)c2ccccc2c1=O", "Potency": "inactive"}
{"smiles": "Cc1ccc(S(=O)(=O)NCC2CCC(C(=O)N3CCOCC3)CC2)cc1", "note": "(stereo unspecified)", "Potency": "inactive"}
{"smiles": "CCn1cc(CN2CCC(C(=O)Nc3cccc(-c4cccc(Cl)c4)c3)CC2)c(C)n1", "Potency": "12.6 µM (active)"}
{"smiles": "CCCN(C(=O)Cn1ncc2c([nH]c3ccc(C)cc32)c1=O)c1ccccc1C", "Potency": "inactive"}
{"smiles": "Cc1ccc(Oc2ccc3c(c2)C(=O)N(c2cccc4cccnc24)C3=O)cc1", "Potency": "inactive"}
{"smiles": "Cn1cc(C(=O)c2ccc(Cl)cc2Cl)cc1C(=O)NN", "Potency": "inactive"}
{"smiles": "CC(C)S(=O)(=O)c1oc(-c2ccc(F)cc2)nc1S(=O)(=O)c1ccc(F)cc1", "Potency": "2 µM (active)"}
{"smiles": "CS(=O)c1ccc(/C=C2\\C=Cc3ccccc32)cc1", "note": "(stereo unspecified)", "Potency": "inactive"}
{"smiles": "CC1(C)C=Cc2c(ccc(C(=O)/C=C/c3ccccc3)c2O)O1", "Potency": "inactive"}
{"smiles": "CC(C)=CCCC1(C)C=Cc2c(ccc3c2[nH]c2cc(O)c(C)cc23)O1", "note": "(stereo unspecified)", "Potency": "15.8 µM (active)"}
{"smiles": "Cc1cccc(N2CCN(C(=O)c3cc4c(=O)oc5ccccc5c4s3)CC2C)c1", "note": "(stereo unspecified)", "Potency": "inactive"}
{"smiles": "COc1ccc(N(CC(=O)N/N=C/c2cccs2)S(=O)(=O)c2ccc(OC)c(OC)c2)cc1", "Potency": "inactive"}
{"smiles": "Cc1ccc(C)c(N2CCN(c3ccc4cc(S(=O)(=O)N5CCC(C)CC5)ccc4n3)CC2)c1", "Potency": "inactive"}
{"smiles": "O=C(Nc1ccc2c(c1)OCCO2)C(c1ccc(F)cc1)N1CCCCC1", "note": "(stereo unspecified)", "Potency": "inactive"}
{"smiles": "Cc1ccc(S(=O)(=O)N(C)C)cc1NC(=O)c1ccccc1Br", "Potency": "inactive"}
{"smiles": "CCCn1c(SCC(=O)Nc2c(C)cccc2C)nnc1C(C)C", "Potency": "inactive"}
{"smiles": "CNCCCOc1cc2nc(N3CCCN(C)CC3)nc(NC3CCN(C)CC3)c2cc1OC", "Potency": "inactive"}
{"smiles": "O=C1O/C(=C\\c2ccc(O)cc2)C(O)=C1c1ccc(O)cc1", "Potency": "inactive"}
{"smiles": "O=C(CN1CCOc2ccccc21)N1CCC(Cc2ccccc2)CC1", "Potency": "inactive"}
{"smiles": "CC(C)NC(=O)C1CCC(Cn2c(=O)c3sccc3n(Cc3ccc(F)cc3)c2=O)CC1", "note": "(stereo unspecified)", "Potency": "inactive"}
{"smiles": "CCCC(O)(CCC)C(=O)NN(C(=O)CCl)c1cccc(C)c1", "Potency": "20 µM (active)"}
{"smiles": "O=C(NCCN1CCN(Cc2ccccc2)CC1)c1cc2c(=O)[nH]c3ccccc3c2s1", "Potency": "inactive"}
{"smiles": "COc1ccccc1-c1noc(-c2ccc(NCc3ccccc3)c([N+](=O)[O-])c2)n1", "Potency": "inactive"}
{"smiles": "CC(C)c1ccc(NC(=O)Cn2nnc(C(=O)NCCc3ccccc3)c2N)cc1", "Potency": "inactive"}
{"smiles": "O=C(OCc1nc2ccccc2[nH]1)C1CCCCC1", "Potency": "inactive"}
{"smiles": "COc1cc2nc(NCC(C)c3ccccc3)n3nc(-c4ccccc4)nc3c2cc1OC", "note": "(stereo unspecified)", "Potency": "inactive"}
{"smiles": "CCC1CCCCN1Cc1c(O)ccc2c(=O)c(Oc3ccccc3Cl)c(C(F)(F)F)oc12", "note": "(stereo unspecified)", "Potency": "inactive"}
{"smiles": "Cc1cccc(Nc2nc(C)nc(N)c2S(=O)(=O)c2ccccc2)c1", "Potency": "inactive"}
{"smiles": "COc1ccccc1Nc1c2c(nc3ccc(NC(=O)/C=C/c4cc(OC)c(OC)c(OC)c4)cc13)CCCC2", "Potency": "5.62 µM (active)"}
{"smiles": "O=C(CSc1nccn1Cc1ccc(F)cc1)NCc1ccccc1", "Potency": "inactive"}
{"smiles": "CCc1ccc(CN(Cc2ccco2)C(=O)c2ccccc2Cl)cc1", "Potency": "inactive"}
{"smiles": "CCOc1ccc(N(Cc2ccccc2)C(=O)c2nc(S(C)(=O)=O)ncc2Cl)cc1", "Potency": "3.55 µM (active)"}
{"smiles": "COc1ccc(-c2cn3c(n2)sc2cc(C(=O)Nc4ccccc4F)ccc23)cc1", "Potency": "inactive"}
{"smiles": "O=C(N/N=C/c1cccc2cccnc12)[C@H]1C[C@@H]1c1ccccc1", "Potency": "inactive"}
{"smiles": "CCCCn1nc(C(=O)Nc2cccc(C(=O)NC3CC3)c2)c2ccccc2c1=O", "Potency": "inactive"}
{"smiles": "CN(C)C(CNC(=O)Cc1ccc([N+](=O)[O-])cc1)c1ccccc1", "note": "(stereo unspecified)", "Potency": "inactive"}
{"smiles": "Cc1c(Cl)cccc1NC(=O)CSc1ccc(-c2cccnc2)nn1", "Potency": "inactive"}
{"smiles": "CC(=O)OC1=C(C(C)=O)N(Cc2ccccc2)S(=O)(=O)c2ccccc21", "Potency": "inactive"}
{"smiles": "Cc1ccc(N(C)C(=O)C2CCN(S(=O)(=O)c3ccc4c(c3)CCCN4C(=O)C3CCC3)CC2)cc1", "Potency": "inactive"}
{"smiles": "Cc1ccccc1CNC(=O)C1CCCN(S(=O)(=O)N(C)c2ccc(F)cc2)C1", "note": "(stereo unspecified)", "Potency": "inactive"}
{"smiles": "COc1cc(OC)c2c(C)cc(=O)oc2c1C(CCN1CCCCC1)c1ccc(N(C)C)cc1", "note": "(stereo unspecified)", "Potency": "inactive"}
{"smiles": "COc1cccc(Cn2c(SCc3ccc(C(=O)N4CCC(C)CC4)cc3)nc3ccncc32)c1", "Potency": "inactive"}
